According to PubChem BioAssay (NCI):
The panel holds about 83,000 compounds, 20% with a hit somewhere; the sample as a whole holds those more often.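 Method: cells in 96-well plates; compound added at one concentration; 48 h incubation; percent growth measured; values under 10 scored active.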 The source made the active and inactive calls.

Tested on: SR leukemia
Assay: NCI-60 one-dose screen, 48 h (100 = growth as untreated, 0 = no growth, -100 = all killed)
Settings: 10 µM

| Compound | growth |
| --- | --- |
| CN(C)CCN=c1nc2c(c(N)n1-c1ccccc1)c(=S)n(-c1ccccc1)c(=S)n2-c1ccccc1 | 34.7% (inactive) |
| CC1(O)CCC2CC3OC3(C)CCC3OC3(C)CCC1C2(C)C (configuration not stated) | 116% (inactive) |
| N#Cc1cc(-c2cc3ccccc3o2)oc1N | -23.5% (active) |
| Cc1cc(C)c(NC(=O)c2sc3nc4c(cc3c2N)C(=O)CCC4)c(C)c1 | 10.5% (inactive) |
| CCN(CC)CCNC(=O)c1ccc(NC(C)=O)cc1 | 101% (inactive) |
| c1ccc(CP(Cc2ccccc2)c2ccccc2)cc1 | 82.3% (inactive) |
| COc1ccc2c(c1)[n+]([O-])c(C#N)c(NC(=O)c1ccco1)[n+]2[O-] | 87.4% (inactive) |
| CCCCOc1ccc(NC(=O)Nc2nnc(C)s2)cc1 | 101% (inactive) |
| N#Cc1ncc(-c2cc(F)c(F)c(F)c2)c(NC2CCCCCC2)n1 | 78.8% (inactive) |
| O=C1/C(=C\c2ccccc2)CN(C(=O)c2ccccc2F)C/C1=C\c1ccccc1 | -35.1% (active) |
| COc1ccc(/C=C/C(C)=N/OCC(=O)O)cc1 | 93.4% (inactive) |
| COc1ccc2c(c1)nc(N)c1c3cccnc3cn21 | 6.83% (active) |
| COc1ccc(-c2nn(-c3cccc(NC(=O)Nc4ccc(Cl)c(C(F)(F)F)c4)c3)cc2-c2ccncc2)cc1Cl | -18.4% (active) |
| Cc1ccc(C)c(C(O)(c2cc(C)ccc2C)C2(O)CCCCC2)c1 | 85.1% (inactive) |
| Cc1cs/c(=N\NC(=O)c2cc(-c3cc4ccccc4o3)nn2-c2ccccc2)n1-c1ccccc1 | 76.9% (inactive) |
| COc1ccc(/C=C2/CN(C(=O)c3ccc(C)cc3)C/C(=C\c3ccc(OC)cc3)C2=O)cc1 | 12.8% (inactive) |
| O=C1/C(=C\c2ccc(F)cc2)CN(C(=O)c2ccccc2F)C/C1=C\c1ccc(F)cc1 | -17.7% (active) |
| Cc1[nH]nc2c1C(c1cnn(C)c1)C(C#N)=C(N)O2 (configuration not stated) | 89.3% (inactive) |
| CCOC(=O)N1C/C(=C/c2ccc(OC)cc2)C(=O)/C(=C/c2ccc(OC)cc2)C1 | -16.7% (active) |
| COc1ccc(Nc2ncnc3c2c(SC)nn3-c2ccccc2)cc1 | 84.2% (inactive) |
| Clc1nc(Cl)c2c(ncn2C/C=C\Cn2cnc3c(Cl)nc(Cl)nc32)n1 | -66.3% (active) |
| Clc1ccc(Nc2ccnc(NCCCNc3ccnc4cc(Cl)ccc34)n2)cc1 | -55.5% (active) |
